# In PubChem BioAssay AID1851 (National Center for Advancing Translational Sciences (NCATS), 2009):
# Screen size: about 16,000 compounds; about 5,100 (32%) were called active. Not shown: some 25% with an inconclusive outcome. Some of the results follow. Unmarked numbers belong to inactive results. The call rests on the fitted dose curve; in most records, active means well fitted curve in the direction sought with a large enough effect; inconclusive means small, poorly fitted or top-dose-only effect, or effect the other way; inactive means no such curve, though single readings can be large or run the other way.
# Target: Cytochrome P450 3A4 (Homo sapiens) (UniProt P08684)
# Sequence (P08684 whole entry, looked up): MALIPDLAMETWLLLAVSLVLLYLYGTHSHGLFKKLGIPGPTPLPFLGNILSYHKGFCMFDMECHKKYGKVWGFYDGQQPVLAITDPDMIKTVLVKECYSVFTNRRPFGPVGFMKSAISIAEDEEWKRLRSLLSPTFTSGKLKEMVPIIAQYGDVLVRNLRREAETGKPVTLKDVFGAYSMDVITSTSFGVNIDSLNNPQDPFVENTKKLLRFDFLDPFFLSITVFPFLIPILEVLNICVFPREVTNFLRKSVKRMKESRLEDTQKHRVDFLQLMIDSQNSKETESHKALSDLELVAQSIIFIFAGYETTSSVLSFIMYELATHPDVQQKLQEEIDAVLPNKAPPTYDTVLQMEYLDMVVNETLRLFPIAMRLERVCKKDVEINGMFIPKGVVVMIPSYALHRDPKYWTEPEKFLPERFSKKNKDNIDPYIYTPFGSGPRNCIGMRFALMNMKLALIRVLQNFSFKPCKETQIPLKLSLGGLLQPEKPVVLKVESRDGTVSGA
# Experiment: Cytochrome panel assay with activity outcomes
# Conditions: recombinant CYP, pro-luciferin dealkylation, luminescence, p450-cyp3a4; series mostly up to 57.1 µM; activity, negative = inhibition: at the top concentration
# On the % scale 0 is the no-effect control and ±100 the full control effect.
Compound,"activity, negative = inhibition",AC50
Nc1nonc1-n1nncc1-c1ccccc1,–,15.8 µM (active)
COc1cccc(-c2ccc3ncnc(NCc4cccnc4)c3c2)c1,–,1 µM (active)
CCOC(=O)N/N=C1/C[C@@H](O)[C@@H](O)[C@@H]2[C@@H]3C(=O)N(c4cccc(Oc5ccccc5)c4)C(=O)[C@H]3CC[C@H]12,-29.2% [at 11.4 µM],–
COc1ccc([N+](=O)[O-])cc1NC(=S)NC(NC(=O)Cc1ccc(OC)c(OC)c1)C(Cl)(Cl)Cl (stereo unspecified),–,1.58 µM (active)
COc1cc(CNCc2cccs2)ccc1OCC(=O)NC(C)(C)C,–,4.47 µM (active)
O=C(Cn1cnc2ccccc21)NC(c1ccccc1)c1ccccc1,–,7.94 µM (active)
CCOC(=O)Nc1ccc(S(=O)(=O)NCc2ccccc2)cc1,-5.85%,–
COc1ccc2c(c1)-c1ccccc1S(=O)(=O)N2C,–,inactive
CCCC/C=C/C(NC(=O)c1ccccc1)c1ccccc1 (stereo unspecified),–,15.8 µM (active)
CN1CCN(NC(=O)c2cccc(F)c2)CC1,-1.37%,–
COc1ccc(-c2cc(C(=O)O)c3c(C)nn(-c4ccccn4)c3n2)cc1,-12.3%,–
CCC/C=C(\CCC)C(NC(=O)Cc1ccccc1)c1ccc(C(=O)OC)cc1 (stereo unspecified),–,3.98 µM (active)
Cc1ccc(C(=O)N2CCN(C3c4cccc5cccc(c45)C3NS(=O)(=O)c3ccccc3)CC2)cc1 (stereo unspecified),–,0.0355 µM (active)
CN(C)Cc1cc(C(C)(C)C)ccc1-c1ccc(C(C)(C)C)cc1CN(C)C,5.04% [at 11.4 µM],–
CN(C)S(=O)(=O)c1ccc(C(=O)Nc2ccc(CN3CCCC3)cc2)cc1,24.6%,–
COc1ccc(C(=O)N2CCC3(CCN(Cc4ccncc4)CC3)CC2)cc1,–,15.8 µM (active)
Cc1ccc(CNC(=O)C2CC(c3ccccc3[N+](=O)[O-])=NO2)o1 (stereo unspecified),-23.2%,–
Cc1ccccc1-c1cc(N(C)Cc2ccco2)ncn1,21.2%,–
COc1cccc(-c2ccc3ncnc(NCc4cnc(C)cn4)c3c2)c1,–,7.94 µM (active)
CS(=O)(=O)N1CCC2(CC1)CN(c1ccc(-c3ccccc3)cc1)C2,-13.5%,–
O=CN[C@@H](Cc1cnc[nH]1)C(=O)O,-4.87% [at 11.4 µM],–
COCCn1c(=O)c(C)nc2cnc(Nc3cccc(OC)c3)nc21,–,15.8 µM (active)
CCc1nc(N[C@H](C(=O)O)C(C)CC)c2oc3ccccc3c2n1 (stereo partly specified),-3.57%,–
COC(=O)N1CCC[C@@]2(CCN(c3ncccn3)C2)C1,-17.7%,–

Compound,"activity, negative = inhibition",AC50
O=C(O)c1ccccc1-c1ccccc1C(=O)Nc1ccc2c(c1)Cc1cc(F)ccc1-2,-16.4% [at 11.4 µM],–
COC(=O)[C@@]1(Cc2ccccc2)[C@H]2c3cc(C(=O)N4CCCC4)n(Cc4ccsc4Br)c3C[C@H]2CN1C(=O)c1ccccc1,–,3.98 µM (active)
CCc1cc2c(NCCO)ncnc2s1,-18.7%,–
CSCC[C@@H]1NC(=O)C/C=C\[C@@H](C)COC(=O)[C@@H](C)COC1=O,-21.5% [at 11.4 µM],–
O=c1[nH]c2ccccc2c2ccccc12,-20.3%,–
COC(=O)c1sccc1NC(=O)c1cc(-c2ccc(C)cc2)nc2ccccc12,-21.5%,–
Cc1cccc2sc(NC(=O)C3c4ccccc4Oc4ccccc43)nc12,–,12.6 µM (active)
O=C(CNC1CCCCCC1)Nc1ccccc1N1CCCCC1,-25% [at 2.29 µM],–
COc1ccccc1-c1ccc2ncnc(N3CCN(C)CC3)c2c1,–,3.16 µM (active)
Cc1ccc(-c2cccc(OC(=O)c3ccccc3F)c2)cc1,-10.7%,–
Oc1ccccc1CNCc1ccccc1O,-7.01% [at 11.4 µM],–
Nc1nc(Cl)cc(NCCO)n1,-4.92% [at 11.4 µM],–
CCCc1nnc(NC(=O)CN2C(=O)C3C4C=CC(C4)C3C2=O)s1 (stereo unspecified),–,12.6 µM (active)
CN(CC(=O)Nc1ccc(F)c(F)c1)S(=O)(=O)c1cccc2nsnc12,–,5.01 µM (active)
C/C(CCN1CCc2nc(-c3ccccc3)c(-c3ccccc3)cc2C1)=N\O[C@@H](C)CN1CCCCc2nc(C)c(C)cc21,–,3.98 µM (active)
FC(F)(F)c1ccccc1-c1ccc2ncnc(NCc3cccs3)c2c1,–,5.01 µM (active)
COc1ccc(-n2c(=O)c(-c3cccs3)nc3cnc(OC)nc32)cc1,–,7.94 µM (active)
O=C(O)C1=CC(=C(c2ccc(O)c(C(=O)O)c2)c2ccc(O)c(C(=O)O)c2)C=CC1=O,-13.9%,–
COc1ccc(Oc2ncc3nc(C)c(=O)n(C[C@H]4CCCO4)c3n2)cc1,–,3.98 µM (active)
Cc1noc(NS(=O)(=O)c2ccc(N/C=C/C(=O)c3ccc4c(c3)OCO4)cc2)c1C,–,11.2 µM (active)
Cc1c(NC(=O)C(Sc2ccccc2)c2ccccc2)cccc1[N+](=O)[O-] (stereo unspecified),-28.3% [at 2.29 µM],–
CCn1cc(C(=O)N/N=C(/C)c2ccc(F)cc2)c(=O)c2cc(F)c(N3CCCC3)cc21,-9.03%,–
Oc1[nH]c2ccccc2c1/C=N/c1nccs1,–,15.8 µM (active)
CCCS(=O)(=O)N1CCCC(C(=O)N2CCN(C(=O)OCC)CC2)C1 (stereo unspecified),22.2%,–

Compound,"activity, negative = inhibition",AC50
CC1CCN(CCCn2c(=S)[nH]c3ccc(N4CCOCC4)cc3c2=O)CC1,-10.7%,–
CNC(=O)C(=O)NCCc1ccc(Cl)cc1,-24.5%,–
O=C(/C=C\c1ccc(O)c(O)c1)OCCc1ccccc1,–,15.8 µM (active)
COc1cc2ccccc2cc1C(=O)Nc1ccc(S(=O)(=O)Nc2cc(C)on2)cc1,6.01% [at 11.4 µM],–
Cc1nn2c(C)nc3sc4c(c3c2nc1=O)CC(C)(C)OC4,10.7%,–
Cc1nnc(S(=O)(=O)c2ccc(N=Nc3c(N)nc(N)nc3N)cc2)s1,4.76% [at 11.4 µM],–
Fc1ccc(Cn2c(SCc3ccc(F)c(C(F)(F)F)c3)nnc2C(F)(F)F)cc1,–,20 µM (active)
Cc1ccc(S(=O)(=O)N[C@H]2COC(=O)C/C=C\[C@@H](C)[C@H](NS(=O)(=O)c3ccc(C)cc3)COC(=O)[C@H](C)NC(=O)C/C=C\[C@H]2C)cc1,-35.2% [at 11.4 µM],–
Cc1cc(C)c(S(=O)(=O)Nc2ccccc2C(F)(F)F)c(C)c1,–,2.51 µM (active)
CCN(CC)c1ccc(SS(=O)(=O)O)cc1,22.8%,–
COc1ncc2nc(-c3cccs3)c(=O)n(Cc3ccc(F)cc3)c2n1,–,3.16 µM (active)
O=C(Nc1cccc(F)c1)N1CC[C@@]2(CCCN(C(=O)c3cc(C(F)(F)F)cc(C(F)(F)F)c3)C2)C1,–,15.8 µM (active)
CCNc1ncc2nc(C)c(=O)n(C[C@H]3CCCO3)c2n1,-10.9%,–
CN1CCN(c2ncc3nc(-c4cccc(C#N)c4)c(=O)n(CCC#N)c3n2)CC1,-11.8%,–
Cc1cc(Oc2ccccc2)nc(NCc2ccccc2)n1,7.15% [at 11.4 µM],–
CC(C)CC(=O)O/N=C1\C(=O)N(c2ccccc2)c2ccccc21,18.9% [at 2.29 µM],–
COc1cccc(Cn2c(=O)c(-c3cn(C)c4ccccc34)nc3cnc(N4CCOCC4)nc32)c1,-10.8%,–
Cc1ccc(NC(=O)CC2CS(=O)(=O)CC2CC(=O)Nc2ccc(C)c(C)c2)cc1C (stereo unspecified),–,3.98 µM (active)
CN1CCCC2(CCN(C(=O)c3cccn3C)CC2)C1,-7.48%,–
Cn1c(=O)c2[nH]c(CCC(=O)O)nc2n(C)c1=O,-3% [at 11.4 µM],–
COc1ccc(O[C@H]2C=C[C@@H](c3ccccc3)O[C@H]2CO/N=C(/C)CCC(=O)OC[C@@H]2O[C@H](c3ccccc3)C=C[C@@H]2Oc2ccc(OC)cc2)cc1,–,3.98 µM (active)
COCCn1c(=O)c(-c2ccc(Cl)cc2)nc2cnc(Nc3ccccc3)nc21,-29.4%,–
CC1=CC2=NC(=O)CC(C)(C(=O)N(CC(=O)NC(C)(C)C)Cc3cccs3)N2C=C1 (stereo unspecified),-28.5%,–
CC(=O)Nc1ccc(S(=O)(=O)N2CCC(N(C)CCC(C)C)CC2)cc1,-19.6%,–

Compound,"activity, negative = inhibition",AC50
CC12CCC(C(=O)Nc3ncc([N+](=O)[O-])s3)(OC1=O)C2(C)C (stereo unspecified),–,15.8 µM (active)
NCCSCCC(=O)O,-1.66% [at 11.4 µM],–
CC1CCCC(C)N1CCNC(=O)Cn1nc(-c2ccccc2)ccc1=O (stereo unspecified),-23.7%,–
O=C1C(Cl)=C(Nc2ccc(S(=O)(=O)Nc3ccccn3)cc2)C(=O)c2ccccc21,-10.8% [at 11.4 µM],–
Cc1onc(-c2ccccc2Cl)c1C(=O)Nc1nnc(Cc2ccc(Cl)cc2)s1,–,3.16 µM (active)
COc1cc(N2CCOCC2)ncn1,-0.512%,–
Cc1ccc(N2CCN(CCC(=O)O)CC2)cc1,-4.63% [at 11.4 µM],–
CCOC(=O)N1CCN(C(=O)C(C)SCc2ccccc2)CC1 (stereo unspecified),-12.5%,–
Cc1cc(N)n(-c2ccccc2)n1,-14.7%,–
N[C@@H](Cc1ncccn1)C(=O)O,6.81% [at 11.4 µM],–
Cc1cc(C(=O)O)c(=O)[nH]c1C,-1.64%,–
Cc1nc(-c2c(C(F)(F)F)noc2-c2ccc(O)cc2O)cs1,–,0.501 µM (active)
O=C(CN1CCCC1)N/N=C/c1ccc(-c2cccc(Cl)c2)o1,13.8% [at 2.29 µM],–
O=C(CCS(=O)(=O)c1cccs1)N1CCN(c2ccc(F)cc2)CC1,–,12.6 µM (active)
COc1cccc(-c2ccc3ncnc(NCCc4c[nH]c5ccc(OC)cc45)c3c2)c1,–,1.26 µM (active)
COc1ccc(-c2cc(C3CCN(c4cc(Cl)nc(N)n4)CC3)[nH]n2)cc1,–,28.2 µM (active)
COc1cccc(-c2ccc3ncnc(N(C)Cc4ccco4)c3c2)c1,–,12.6 µM (active)
CCCc1cc(=O)oc2c(CN3CCOCC3)c(O)ccc12,1.81% [at 2.29 µM],–
Nc1nc2c(C(=O)NCc3cccs3)nnn2c2cccc(Cl)c12,-1.06% [at 11.4 µM],–
CN(C)C(=O)c1ccc(-c2ccc3ncnc(N4CCOCC4)c3c2)cc1,–,15.8 µM (active)
CCCCCC(=O)N1CCCC(c2nc(-c3ccc(OC)cc3)no2)C1 (stereo unspecified),–,7.08 µM (active)
C#CCCCO/N=C1/C[C@@H](O)[C@@H](O)[C@@H]2[C@@H]3C(=O)N(C4CCCCC4)C(=O)[C@H]3CC[C@@H]12,–,3.16 µM (active)
Cc1ccc(Oc2ccccc2/C=C2\SC(=O)N(C)C2=O)cc1,–,14.1 µM (active)
O=C(O)c1cccc(C(=O)O)c1S(=O)Cc1ccccc1 (stereo unspecified),-7.75% [at 11.4 µM],–
